In PubChem BioAssay one finds growth inhibition, inhibition and outcome data, which are given here for 20 compounds.

The nature of test [1]: antimalarial activity against Dd2 strain (AID 2302;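 active = growth inhibition above 50% at the single 2 µM test dose, taken to imply half-maximal potency below 2 µM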;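 note: 0% = DMSO untreated growth and 100% = chloroquine plus artemisinin killed control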). Conditions: P. falciparum Dd2 in RBCs, LDH growth readout, 72 h; at 2 µM; hits give high values.
A short description of test [2]: human hepatoma cell viability loss – ATP luminescence, cytotoxicity control for P. falciparum antimalarial project, primary screen (AID 2303;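 active = inhibition above 50%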;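 note: 0% = DMSO wells and 100% = digitonin-killed cells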). Conditions: HepG2 viability, 24-48 h, at 10 µM, hits give high values.
Test [3] concerns the target L-lactate dehydrogenase (Plasmodium falciparum (isolate CDC / Honduras)) (UniProt Q27743). Nature of the test: PfLDH activity inhibition – cell lysate, 3D7 strain, counter-screen for P. falciparum growth inhibition project (AID 2304).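 Note: 0% = vehicle and 100% = reference inhibitor.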 Conditions: P. falciparum 3D7 crude extract, LDH APAD/NBT absorbance; at 2 µM; hits give high values.
Test [4] is described as follows: inhibition of 3D7 malaria parasite growth – strain 3D7 (AID 2306).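 Note: 0% = DMSO wells and 100% = chloroquine plus artemisinin control wells.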 Conditions: P. falciparum 3D7 erythrocytic growth, LDH absorbance, 72 h; at 2 µM; hits give high values.
In test [5] the target is Calcium-dependent protein kinase 1 (Plasmodium falciparum (isolate 3D7)) (UniProt P62344). Nature of the test: PfCDPK1 kinase inhibitors, biochemical, TCAMS library (AID 1159585; cut-off not given, nearly all actives have IC50 up to about 0.98 µM;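 note: inhibitors leave more ATP so luminescence rises with inhibition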). The conditions noted are these: recombinant PfCDPK1, Kinase-Glo ATP depletion luminescence. For orientation: In Kinase-Glo more light means more ATP remaining.
For test [6], the target named is Plasmodium falciparum protein kinase 6 (PK6, PF3D7_1337100) (UniProt Q8IDW1). Nature of the test: PfPK6 kinase inhibitors, biochemical, TCAMS library (AID 1159586). Conditions: recombinant PfPK6, Kinase-Glo ATP depletion luminescence.
For test [7], the target named is Protein kinase 7 (PK7), Plasmodium falciparum 3D7 (PF3D7_0213400) (UniProt Q7YTF7). Nature of the test: inhibition of Plasmodium PK7 catalytic activity – biochemical, TCAMS antimalarial set, Kinase-Glo luminescence (AID 1159587). Conditions: recombinant PfPK7, Kinase-Glo ATP depletion luminescence.
Test [8] addresses Calcium-dependent protein kinase 4 (Plasmodium falciparum (isolate 3D7)) (UniProt Q8IBS5). Nature of the test: PfCDPK4 kinase inhibitors, biochemical, TCAMS library (AID 1159588; cut-off not given, nearly all actives have IC50 up to about 0.91 µM). Conditions: recombinant PfCDPK4, Kinase-Glo ATP depletion luminescence.

A number with no mark means an inactive call. For some of these results: Measured potencies and affinities stand elsewhere. Calls of active or inactive are those of the source. Unless noted, the rule behind the calls is not given here.

L-lactate dehydrogenase (Plasmodium falciparum (isolate CDC / Honduras)), sequence (Q27743 whole entry, looked up): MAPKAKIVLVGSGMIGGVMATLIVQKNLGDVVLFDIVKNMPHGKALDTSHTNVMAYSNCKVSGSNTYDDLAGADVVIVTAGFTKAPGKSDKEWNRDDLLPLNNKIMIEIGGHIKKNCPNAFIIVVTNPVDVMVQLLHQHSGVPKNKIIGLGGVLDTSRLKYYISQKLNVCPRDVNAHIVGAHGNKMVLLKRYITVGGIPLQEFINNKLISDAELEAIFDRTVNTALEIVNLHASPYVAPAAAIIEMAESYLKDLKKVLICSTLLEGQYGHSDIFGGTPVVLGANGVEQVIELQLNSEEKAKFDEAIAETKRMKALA
Calcium-dependent protein kinase 1 (Plasmodium falciparum (isolate 3D7)), sequence (P62344 whole entry, looked up): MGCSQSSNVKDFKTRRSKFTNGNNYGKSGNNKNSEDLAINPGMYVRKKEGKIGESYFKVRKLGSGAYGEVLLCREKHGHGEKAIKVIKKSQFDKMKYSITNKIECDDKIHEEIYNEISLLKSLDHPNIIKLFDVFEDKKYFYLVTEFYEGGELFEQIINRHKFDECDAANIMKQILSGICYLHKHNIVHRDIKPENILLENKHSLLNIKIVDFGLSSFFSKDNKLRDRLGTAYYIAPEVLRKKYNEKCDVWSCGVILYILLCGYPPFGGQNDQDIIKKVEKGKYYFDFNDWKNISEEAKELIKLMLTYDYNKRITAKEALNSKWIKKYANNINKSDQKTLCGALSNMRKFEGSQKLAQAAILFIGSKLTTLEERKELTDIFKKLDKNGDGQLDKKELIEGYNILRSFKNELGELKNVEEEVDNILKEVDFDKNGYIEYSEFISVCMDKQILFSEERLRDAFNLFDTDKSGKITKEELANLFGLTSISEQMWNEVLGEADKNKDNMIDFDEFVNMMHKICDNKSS
Calcium-dependent protein kinase 4 (Plasmodium falciparum (isolate 3D7)), sequence (Q8IBS5 whole entry, looked up): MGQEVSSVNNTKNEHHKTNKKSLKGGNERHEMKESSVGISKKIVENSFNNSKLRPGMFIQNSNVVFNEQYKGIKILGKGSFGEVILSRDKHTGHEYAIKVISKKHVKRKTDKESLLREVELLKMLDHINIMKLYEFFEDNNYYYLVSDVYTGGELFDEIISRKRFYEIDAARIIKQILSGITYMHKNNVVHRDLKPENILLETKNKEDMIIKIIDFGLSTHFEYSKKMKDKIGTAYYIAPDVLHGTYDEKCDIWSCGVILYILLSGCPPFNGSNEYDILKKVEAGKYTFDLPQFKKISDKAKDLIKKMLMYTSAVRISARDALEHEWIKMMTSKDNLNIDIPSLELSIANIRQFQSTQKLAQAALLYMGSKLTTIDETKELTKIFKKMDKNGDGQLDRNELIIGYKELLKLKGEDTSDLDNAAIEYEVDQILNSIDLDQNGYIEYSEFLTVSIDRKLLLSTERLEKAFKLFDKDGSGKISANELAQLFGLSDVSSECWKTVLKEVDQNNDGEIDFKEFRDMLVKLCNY
Plasmodium falciparum protein kinase 6 (PK6, PF3D7_1337100), sequence (Q8IDW1 1-305): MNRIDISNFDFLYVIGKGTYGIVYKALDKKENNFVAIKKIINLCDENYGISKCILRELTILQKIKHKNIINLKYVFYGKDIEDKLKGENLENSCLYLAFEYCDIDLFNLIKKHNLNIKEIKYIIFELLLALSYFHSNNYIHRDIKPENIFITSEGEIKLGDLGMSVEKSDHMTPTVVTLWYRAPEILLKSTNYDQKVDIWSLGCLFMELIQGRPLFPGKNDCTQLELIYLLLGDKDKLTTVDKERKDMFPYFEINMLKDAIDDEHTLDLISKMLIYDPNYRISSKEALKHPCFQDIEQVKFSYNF
Protein kinase 7 (PK7), Plasmodium falciparum 3D7 (PF3D7_0213400), sequence (Q7YTF7 1-343): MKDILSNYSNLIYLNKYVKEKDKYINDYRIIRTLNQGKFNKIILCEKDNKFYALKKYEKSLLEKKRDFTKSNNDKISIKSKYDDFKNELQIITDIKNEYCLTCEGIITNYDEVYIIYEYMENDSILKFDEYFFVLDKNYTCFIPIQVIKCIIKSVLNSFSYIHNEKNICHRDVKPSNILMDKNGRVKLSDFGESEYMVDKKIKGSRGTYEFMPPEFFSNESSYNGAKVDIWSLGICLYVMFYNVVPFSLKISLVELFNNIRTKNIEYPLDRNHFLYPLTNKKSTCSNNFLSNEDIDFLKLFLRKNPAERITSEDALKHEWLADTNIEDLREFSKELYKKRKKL

As to `O=c1cc(NCCCNCc2cc(C(F)(F)F)ccc2F)[nH]c2ccccc12`, the values for the growth inhibition in test [1] and in test [4] were 43% and 94% (active), respectively. In addition, the figures for the inhibition in test [2] and in test [3] were 0% and -2%, respectively. In addition, the outcome in test [5], in test [6], in test [7] and in test [8] was inactive.
As to `O=C(Nc1ccc(-c2ccccc2)cc1)Nc1cccc(Cn2nc(Cl)c(N3CCCNCC3)cc2=O)c1`, the growth inhibition in test [1] was 37%; in test [4] it was 101% (active). Besides, the inhibition (commonly the relative decrease from the control value, in per cent) is 13% in test [2] and -2% in test [3]. In addition, the outcome in test [5], in test [6], in test [7] and in test [8] was inactive.
For the compound `NC(=O)c1cccc(C(=O)Nc2cccc(-c3csc(-c4nc5ccccc5[nH]4)c3)c2)c1`, the values for the growth inhibition in test [1] and in test [4] were 92% (active) and 101% (active), respectively. In addition, the values for the inhibition in test [2] and in test [3] were 16% and 0%, respectively. In addition, the outcome in test [5], in test [6], in test [7] and in test [8] was inactive.
On to `CCN1CCCC1CNC(=O)c1cc2c(-c3ccc(Cl)cc3)nn(C)c2s1` (stereo not given), for which the growth inhibition in test [1] is 20%; in test [4], 96% (active). The values for the inhibition in test [2] and in test [3] were 27% and -9%, respectively. In addition, the outcome in test [5], in test [6], in test [7] and in test [8] was inactive.
On to `Cc1cccc(CNc2nc(C)cc(NCCC(=O)NCCOc3ccccc3)n2)c1`, for which the growth inhibition in test [1] is 14%; in test [4], 98% (active). The inhibition in test [2] is 18%; in test [3], 0%. The outcome in test [5], in test [6], in test [7] and in test [8] was inactive.
On to `Cc1ccc(C)c(Sc2ccc(NC(=O)CN3CCN(C(=O)c4ccco4)CC3)cc2)c1`, for which the growth inhibition in test [1] was 93% (active); in test [4], 96% (active). The inhibition in test [2] is 28%; in test [3], 1%. Moreover, the outcome in test [5], in test [6], in test [7] and in test [8] was inactive.
Regarding `Cn1nccc1C(=O)NCCNCc1ccc(-c2cccc(-c3nc4ccc(F)cc4[nH]3)c2)cc1`, the growth inhibition is 98% (active) in test [1] and 102% (active) in test [4]. In addition, the results for the inhibition in test [2] and in test [3] were 37% and -7%, respectively. Further, the result in test [5], in test [6], in test [7] and in test [8] was inactive.
Turning to `C[C@H](NC(=O)[C@H](CCCCNC(=O)OC(C)(C)C)NC(=O)OC(C)(C)c1ccc(-c2ccccc2)cc1)C(=O)OCc1ccccc1`, the growth inhibition in test [1] was 1%; in test [4], 97% (active). Moreover, the inhibition in test [2] is 4%; in test [3], -7%. Moreover, the outcome in test [5], in test [6], in test [7] and in test [8] was inactive.
In the case of `O=c1cc(NCCCNCc2ccc3c(c2)OC(F)(F)O3)[nH]c2ccccc12`, the growth inhibition in test [1] is 94% (active); in test [4], 100% (active). The inhibition was -9% in test [2] and -6% in test [3]. Moreover, the outcome in test [5], in test [6], in test [7] and in test [8] was inactive.
Consider `O=C(NCCCCN1CCC(c2c[nH]c3ccccc23)CC1)c1sc(-c2ccc(C(F)(F)F)cc2)nc1CO`, for which the growth inhibition was 3% in test [1] and 94% (active) in test [4]. In addition, the figures for the inhibition in test [2] and in test [3] were 34% and 0%, respectively. Further, the outcome in test [5], in test [6], in test [7] and in test [8] was inactive.
In the case of `COc1ccc(NC(=O)Nc2ccc(Nc3nc(C)cc(N(C)C)n3)cc2)cc1`, the growth inhibition in test [1] is 99% (active); in test [4], 102% (active). Besides, the inhibition in test [2] is 11%; in test [3], -3%. For the same compound, the result in test [5], in test [6], in test [7] and in test [8] was inactive.
Turning to `CC(C)(C)c1ccc(NC(=O)c2ccc(CN3CCCN(Cc4cccc(F)c4)CC3)cc2)cc1`, the values for the growth inhibition in test [1] and in test [4] were 8% and 90% (active), respectively. Moreover, the inhibition in test [2] is 51% (active); in test [3] it was -2%. In addition, the outcome in test [5], in test [6], in test [7] and in test [8] was inactive.
`O=c1cc(NCCCNCc2sc(Br)nc2Br)[nH]c2ccccc12`: the growth inhibition in test [1] was 44%; in test [4], 92% (active). For the same compound, the inhibition in test [2] is 1%; in test [3] it was -2%. The outcome in test [5], in test [6], in test [7] and in test [8] was inactive.
As for `CC(=O)Nc1nc(C(=O)Nc2cccc(-c3cccc(-c4nc5ccccc5[nH]4)c3)c2)cs1`, the growth inhibition in test [1] was 82% (active); in test [4], 100% (active). Besides, the inhibition in test [2] is 31%; in test [3], 0%. Further, the result in test [5], in test [6], in test [7] and in test [8] was inactive.
As for `O=[N+]([O-])c1ccc(NC(=NC2CCCc3ccccc32)Nc2ccccc2Br)c(O)c1` (stereo not given), the growth inhibition is 89% (active) in test [1] and 98% (active) in test [4]. The inhibition in test [2] is -4%; in test [3] it was -3%. Also, the result in test [5], in test [6], in test [7] and in test [8] was inactive.
For `O=C(/C=C/c1ccc(Cl)cc1)NCCCCCN1CCCC(C(=O)Nc2cccc(Cl)c2)C1` (stereo not given), the figures for the growth inhibition in test [1] and in test [4] were 4% and 96% (active), respectively. Also, the inhibition is 21% in test [2] and 0% in test [3]. Also, the result in test [5], in test [6], in test [7] and in test [8] was inactive.
Take `O=C(C=Cc1ccc(Cl)c(Cl)c1)NCCCCCN1CCC(CCNS(=O)(=O)c2ccc(F)cc2)CC1`: the growth inhibition in test [1] is -5%; in test [4] it was 88% (active). In addition, the inhibition in test [2] is 36%; in test [3] it was 2%. Besides, the outcome in test [5], in test [6], in test [7] and in test [8] was inactive.
In the case of `O=C(Nc1cccc(-c2cccc(-c3nc4ccc(F)cc4[nH]3)c2)c1)c1csnn1`, the growth inhibition in test [1] is 29%; in test [4] it was 95% (active). In addition, the inhibition in test [2] is 23%; in test [3], -4%. In addition, the result in test [5], in test [6], in test [7] and in test [8] was inactive.
Take `COc1ccc2c(NN=Cc3ccncc3)cc(C)nc2c1`: the growth inhibition in test [1] is 95% (active); in test [4], 99% (active). Moreover, the inhibition in test [2] and in test [3] was -4% each time. In addition, the result in test [5], in test [6], in test [7] and in test [8] was inactive.
As to `CCOc1ccc(-c2nonc2NC(=O)c2ccco2)cc1OCC`, the growth inhibition in test [1] was 77% (active); in test [4], 97% (active). For the same compound, the inhibition is 3% in test [2] and -1% in test [3]. Also, the outcome in test [5], in test [6], in test [7] and in test [8] was inactive.
